This passage reports Potency results from PubChem BioAssay (NCATS).

SMILES strings stand for the structures. Inconclusive results are not listed. Where a call stands in place of a potency, no number is given. Active and inactive are the calls of the source. Calls follow the shape of the dose curve; as a rule, active = well fitted curve in the direction sought with a large enough effect; inconclusive = small, poorly fitted or top-dose-only effect, or another doubt; inactive = no such curve, though single readings can be large; an effect the other way counts as inactive or inconclusive.

Sequence of Furin (Homo sapiens) (P09958 whole entry, looked up): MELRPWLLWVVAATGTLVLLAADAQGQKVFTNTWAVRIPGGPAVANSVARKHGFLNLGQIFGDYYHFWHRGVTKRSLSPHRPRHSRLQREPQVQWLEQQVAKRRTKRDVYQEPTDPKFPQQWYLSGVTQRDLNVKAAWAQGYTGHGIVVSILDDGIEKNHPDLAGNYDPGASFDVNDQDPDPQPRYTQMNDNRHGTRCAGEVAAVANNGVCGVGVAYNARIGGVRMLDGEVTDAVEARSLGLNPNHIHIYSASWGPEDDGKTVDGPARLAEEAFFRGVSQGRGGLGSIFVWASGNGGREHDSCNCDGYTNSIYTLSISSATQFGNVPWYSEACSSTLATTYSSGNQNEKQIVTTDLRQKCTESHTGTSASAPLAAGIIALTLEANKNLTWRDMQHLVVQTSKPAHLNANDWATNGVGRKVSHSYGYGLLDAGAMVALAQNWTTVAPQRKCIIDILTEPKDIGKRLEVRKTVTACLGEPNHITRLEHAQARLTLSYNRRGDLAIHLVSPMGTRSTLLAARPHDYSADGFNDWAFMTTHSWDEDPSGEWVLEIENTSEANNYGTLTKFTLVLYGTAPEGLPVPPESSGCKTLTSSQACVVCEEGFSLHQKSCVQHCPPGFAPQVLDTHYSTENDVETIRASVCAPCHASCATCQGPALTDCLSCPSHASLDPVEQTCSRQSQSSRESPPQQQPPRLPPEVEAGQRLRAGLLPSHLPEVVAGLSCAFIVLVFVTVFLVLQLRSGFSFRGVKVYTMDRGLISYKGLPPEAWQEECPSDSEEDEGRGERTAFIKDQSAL

The first assay deals with Ubiquitin carboxyl-terminal hydrolase 1 (Homo sapiens) (UniProt O94782). The assay can be described thus: Inhibitors of USP1/UAF1: Pilot qHTS (AID 504865). Also: potency is read from the fitted curve at half-maximal effect; nearly all actives have a fitted effect of over 35% in size. To be noted: purified USP1/UAF1, Ub-rhodamine cleavage fluorescence; series mostly up to 114 µM. In a few lines: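 In 50mM HEPES pH 7.8 containing 0.5mM EDTA, 1mM TCEP, 0.1 mg/ml BSA and 0.01% Tween-20, 1nM USP1/UAF1 is exposed to compound for 15 min, then Ub-Rho (150nM final) is added and fluorescence is read over time.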
Sequence of Ubiquitin carboxyl-terminal hydrolase 1 (Homo sapiens) (O94782 whole entry, looked up): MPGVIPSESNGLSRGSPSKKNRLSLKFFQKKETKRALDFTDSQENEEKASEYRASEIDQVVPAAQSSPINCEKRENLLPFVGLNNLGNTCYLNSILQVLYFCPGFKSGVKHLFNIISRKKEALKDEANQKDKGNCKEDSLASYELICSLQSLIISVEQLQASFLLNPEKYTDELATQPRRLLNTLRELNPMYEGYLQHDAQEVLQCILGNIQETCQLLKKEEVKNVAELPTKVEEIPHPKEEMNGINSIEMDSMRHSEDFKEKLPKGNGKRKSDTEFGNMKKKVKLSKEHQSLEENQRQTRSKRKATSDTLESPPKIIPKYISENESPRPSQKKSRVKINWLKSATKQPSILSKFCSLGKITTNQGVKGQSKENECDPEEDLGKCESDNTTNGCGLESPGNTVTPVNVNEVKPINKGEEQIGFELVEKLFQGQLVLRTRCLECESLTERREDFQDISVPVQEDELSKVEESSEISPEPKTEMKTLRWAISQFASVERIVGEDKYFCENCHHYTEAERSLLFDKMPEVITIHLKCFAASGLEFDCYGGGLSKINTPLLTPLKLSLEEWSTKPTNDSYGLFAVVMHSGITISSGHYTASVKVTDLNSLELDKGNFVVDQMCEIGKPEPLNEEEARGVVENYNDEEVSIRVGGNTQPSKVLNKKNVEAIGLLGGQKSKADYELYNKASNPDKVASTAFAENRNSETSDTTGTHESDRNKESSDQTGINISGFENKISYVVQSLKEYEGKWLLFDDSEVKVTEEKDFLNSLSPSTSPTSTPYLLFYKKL
(In general: In qHTS, concentration-response curves come from the screen itself.)
In the case of `CCOc1nc2cccc(C(=O)OC(C)OC(=O)OC3CCCCC3)c2n1Cc1ccc(-c2ccccc2-c2nn[nH]n2)cc1` (centres undefined), the Potency was 22.4 µM (active).

On to `CC(C)=CCCC1(C)C=Cc2c(O)c3c(c(CC=C(C)C)c2O1)OC12C(=CCCC1C(C)(C)O[C@@]2(C/C=C(\C)C(=O)O)C(=O)O)C3=O` (some centres undefined), for which the Potency is 79.4 µM (active).

Consider `Cc1cc(C)cc(C(=O)N(C)[C@H](Cc2ccc(-c3ccccc3)cc2)C(=O)N[C@@H](Cc2c[nH]c3ccccc23)C(=O)O)c1`, for which the Potency is 79.4 µM (active).

Another assay deals with Furin (Homo sapiens) (UniProt P09958). The assay can be described thus: Furin counterscreen qHTS for Zika virus inhibitors (AID 1347149).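 Also: purified recombinant full-length human furin enzyme at 5 nM; fluorescence gain from furin cutting a BOC-RVRR-AMC peptide substrate over 15 min; top concentration of the series differs between compounds; nearly all actives have a fitted effect of over 70% in size.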 To be noted: furin enzymatic counterscreen, fluorogenic substrate; series mostly up to 114 µM. In outline:
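Counterscreen measures cleavage of 2 microM BOC-RVRR-AMC, below its ~15 microM Km, by 5 nM full-length human furin at pH 7.0 after a 15-min compound preincubation. Inhibition derives from the 15-min fluorescence increase at 37C.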
A general note: A counterscreen serves to expose hits that act by an unwanted route or on another target.
Regarding `O=C(OCc1cc(=O)n2nc(C3CC3)sc2n1)c1cccc(NC(=O)c2ccccc2Cl)c1`, the Potency result was “inactive”.

For the compound `CCOC(=O)c1ccc(NC(=O)CSc2nc(-c3cccs3)cc(C(F)(F)F)c2C#N)cc1`, the Potency result is “inactive”.

`Cc1cccc(OCC(=O)Nc2ccc(C(=O)OCc3cc(=O)n4nc(C5CC5)sc4n3)cc2)c1`: the Potency entry is “inactive”.

With `Cc1ccc(-c2nnc(Nc3ccc(O)cc3)c3ccccc23)cc1S(=O)(=O)NC(C)(C)CO`, the Potency entry is “inactive”.

For another assay, the system named is Zika virus NS2B-NS3 protease (linked construct). Put plainly: Confirmatory screen NINDS AMC qHTS for Zika virus inhibitors (AID 1347152). Also: nearly all actives have a fitted effect of over 70% in size. Also: potency is read from the fitted curve at half-maximal effect. To be noted: Purified linked NS2B-NS3, AMC substrate fluorescence; series mostly up to 110 µM. In outline:
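Enzyme (1 nM, linked construct) was preincubated with compound for 15 minutes at room temperature in 10 mM Tris-HCl pH 8.0 with 0.01% Tween 20. Bz-Nle-Lys-Arg-Arg-AMC was then added to 10 microM, and AMC fluorescence was recorded immediately and after 15 minutes.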
`O=S(=O)(N[C@H]1CO[C@H]2[C@@H]1OC[C@@H]2n1nnnc1-c1ccc2c(c1)OCO2)c1ccc2ccccc2c1`: the Potency entry is “inactive”.

With `Clc1ccc(-c2nn3c(COc4cc(Cl)c(OCc5nnc6sc(-c7ccc(Cl)cc7)nn56)cc4Cl)nnc3s2)cc1`, the Potency was 20 µM (active).

Take `CCOc1nc2cccc(C(=O)OC(C)OC(=O)OC3CCCCC3)c2n1Cc1ccc(-c2ccccc2-c2nn[nH]n2)cc1` (centres undefined): the Potency is 12.1 µM (active).

On to `O=C(Nc1ccc(Oc2ccccc2)cc1)O[C@@H]1CO[C@H]2[C@@H]1OC[C@@H]2n1nnnc1-c1ccc(-c2ccccc2)cc1`, for which the Potency entry is “inactive”.

Regarding `Clc1ccc(-c2nn3c(COc4cccc(OCc5nnc6sc(-c7ccc(Cl)cc7)nn56)c4)nnc3s2)cc1`, the Potency is 50.1 µM (active).

Regarding `O=C(O)c1cccc(-c2cc(C(F)(F)F)ccc2Cl)c1`, the Potency result was “inactive”.

Take `N#Cc1ccccc1S(=O)(=O)N[C@H]1CO[C@H]2[C@@H]1OC[C@H]2OC(=O)Nc1ccc(Oc2ccccc2)cc1`: the Potency result was “inactive”.

Take `Clc1nc2n[nH]nc2nc1Cl`: the Potency was 22.4 µM (active).

For the compound `C[C@@H](NC(=O)c1ccc(Cl)cc1)c1c(-c2ccc(F)cc2)noc1C(=O)O`, the Potency result was “inactive”.

Take `C[S+](=O)([O-])c1ccc(OCC2CN(Cc3ccccc3)C(=O)c3c(ccnc3-c3ccc(OCC(=O)O)cc3)O2)cc1` (centres undefined): the Potency entry is “inactive”.

As for `N#Cc1ccc(OCC2CN(Cc3cccc(C(F)(F)F)c3)C(=O)c3c(ccnc3-c3ccc(OCC(=O)O)cc3)O2)cc1` (centres undefined), the Potency entry is “inactive”.

Turning to `Clc1cc(OCc2nnc3sc(Cc4ccccc4)nn23)c(Cl)cc1OCc1nnc2sc(Cc3ccccc3)nn12`, the Potency was 12.6 µM (active).

As to `Cc1cc(C)cc(C(=O)N(C)[C@H](Cc2ccc(-c3ccccc3)cc2)C(=O)N[C@@H](Cc2c[nH]c3ccccc23)C(=O)O)c1`, the Potency is 9.61 µM (active).

Take `O=C(Nc1ccc(Oc2ccccc2)cc1)O[C@@H]1CO[C@H]2[C@@H]1OC[C@@H]2NS(=O)(=O)c1ccc2ccccc2c1`: the Potency entry is “inactive”.

Take `CCCCc1nn(-c2ccccc2C(F)(F)F)c(=O)n1Cc1ccc(-c2ccccc2S(=O)(=O)NC(=O)c2sccc2C)cc1`: the Potency is 24.1 µM (active).

Take `COc1ccccc1-c1ccnc(N[C@H]2CO[C@H]3[C@@H]2OC[C@@H]3NS(=O)(=O)c2ccc3ccccc3c2)n1`: the Potency result is “inactive”.

On to `O=C(OCC#CCSc1nnc(-c2ccc(Cl)cc2)o1)c1ccc(F)cc1`, for which the Potency entry was “inactive”.

With `O=C(Nc1ccc(Oc2ccccc2)cc1)O[C@@H]1CO[C@H]2[C@@H]1OC[C@@H]2NS(=O)(=O)c1ccc(Cl)cc1`, the Potency entry is “inactive”.

In a further assay the test system is Zika virus NS2B-NS3 protease (unlinked complex). The assay can be described thus: Confirmatory screen GU AMC qHTS for Zika virus inhibitors (AID 1347153). Also: nearly all actives have a fitted effect of over 70% in size.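 As to Potency: enzyme at 25 nM with substrate at 10 µM below its Km of 18.3 µM; potency is read from the fitted curve at half-maximal effect.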 To be noted: Recombinant NS2B-NS3 protease, AMC substrate fluorescence; series mostly up to 111 µM. In a few lines:
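Compounds were preincubated 15 min at room temperature with 25 nM noncovalent NS2B-NS3 protease at pH 8.0; AMC substrate added at 10 microM and 15-min fluorescence gain (340/450 nm) converted to percent inhibition, fitted 4-parameter.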
`O=S(=O)(N[C@H]1CO[C@H]2[C@@H]1OC[C@@H]2n1nnnc1-c1ccc2c(c1)OCO2)c1ccc2ccccc2c1`: the Potency entry was “inactive”.

Regarding `C=NC(C(=O)N[C@H]1C(=O)N2C1SC(C)(C)C2C(=O)O)c1ccccc1` (some centres undefined), the Potency entry was “inactive”.

For `CCOc1nc2cccc(C(=O)OC(C)OC(=O)OC3CCCCC3)c2n1Cc1ccc(-c2ccccc2-c2nn[nH]n2)cc1` (centres undefined), the Potency was 17.1 µM (active).

On to `O=C(Nc1ccc(Oc2ccccc2)cc1)O[C@@H]1CO[C@H]2[C@@H]1OC[C@@H]2n1nnnc1-c1ccc(-c2ccccc2)cc1`, for which the Potency result is “inactive”.

With `CC(C)=CCCC1(C)C=Cc2c(O)c3c(c(CC=C(C)C)c2O1)OC12C(=CCCC1C(C)(C)O[C@@]2(C/C=C(\C)C(=O)O)C(=O)O)C3=O` (some centres undefined), the Potency is 19.2 µM (active).

As for `O=C(O)c1cc(NCc2cc(O)ccc2O)ccc1O`, the Potency entry is “inactive”.

As for `O=C(O)c1cccc(-c2cc(C(F)(F)F)ccc2Cl)c1`, the Potency result was “inactive”.

Turning to `CN(C)[C@@H]1C(=O)C(C(=O)NCN2CCCC2)=C(O)[C@@]2(O)C(=O)C3=C(O)c4c(O)cccc4[C@@](C)(O)[C@H]3C[C@@H]12`, the Potency is 9.61 µM (active).

For the compound `N#Cc1ccccc1S(=O)(=O)N[C@H]1CO[C@H]2[C@@H]1OC[C@H]2OC(=O)Nc1ccc(Oc2ccccc2)cc1`, the Potency entry is “inactive”.

`C[S+](=O)([O-])c1ccc(OCC2CN(Cc3ccccc3)C(=O)c3c(ccnc3-c3ccc(OCC(=O)O)cc3)O2)cc1` (centres undefined): the Potency entry was “inactive”.

`Cc1cc(C)cc(C(=O)N(C)[C@H](Cc2ccc(-c3ccccc3)cc2)C(=O)N[C@@H](Cc2c[nH]c3ccccc23)C(=O)O)c1`: the Potency is 19.2 µM (active).

Turning to `O=C(Nc1ccc(Oc2ccccc2)cc1)O[C@@H]1CO[C@H]2[C@@H]1OC[C@@H]2NS(=O)(=O)c1ccc2ccccc2c1`, the Potency entry is “inactive”.

For the compound `CCCCc1nn(-c2ccccc2C(F)(F)F)c(=O)n1Cc1ccc(-c2ccccc2S(=O)(=O)NC(=O)c2sccc2C)cc1`, the Potency is 21.5 µM (active).

As for `COc1cc(O)c2c(=O)cc(-c3ccc(OC)c(-c4c(O)cc(O)c5c(=O)cc(-c6ccc(O)cc6)oc45)c3)oc2c1`, the Potency was 44.1 µM (active).

In the case of `Cc1c(-c2ccc(O)cc2)nn(-c2ccc(O)cc2)c1-c1ccc(OCCN2CCCCC2)cc1`, the Potency result was “inactive”.

Take `COc1ccccc1-c1ccnc(N[C@H]2CO[C@H]3[C@@H]2OC[C@@H]3NS(=O)(=O)c2ccc3ccccc3c2)n1`: the Potency result was “inactive”.

For `CO[C@H]1C[C@@H](O[C@@H]2/C(C)=C/C[C@@H]3C[C@@H](C[C@]4(CC[C@H](C)[C@@H](C5CCCCC5)O4)O3)OC(=O)[C@@H]3C=C(C)/C(=N/O)[C@H]4OC/C(=C\C=C\[C@@H]2C)[C@]43O)O[C@@H](C)[C@H]1O`, the Potency result is “inactive”.

With `O=C(OCC#CCSc1nnc(-c2ccc(Cl)cc2)o1)c1ccc(F)cc1`, the Potency result was “inactive”.

Consider `O=C(Nc1ccc(Oc2ccccc2)cc1)O[C@@H]1CO[C@H]2[C@@H]1OC[C@@H]2NS(=O)(=O)c1ccc(Cl)cc1`, for which the Potency entry was “inactive”.
